Reference: PubChem BioAssay (NCI)
The panel holds about 79,000 compounds, 15% with a hit somewhere; the sample as a whole holds those more often. Cut-off read from the data, not from the text of the source: active = growth inhibition above about 70%; inactive = the rest. Where a SMILES comes first, the peptide text is derived from it. The star is where a group is joined. Fmoc = O=C(OCC1c2ccccc2-c2ccccc21)*; OBn = c1ccc(CO*)cc1; tBu = CC(C)(C)*

Assays:
[1] = NCI Yeast Anticancer Drug Screen. Data for the rad50 strain (AID 155);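 note: 0% = growth of vehicle-only cultures of the same strain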; conditions: S. cerevisiae rad50 strain growth inhibition; at 50.0 µM; stronger effect = higher value
Method in brief: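 Growth of the mutant yeast was measured after compound exposure and referenced to vehicle-treated cultures.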

[2] = NCI Yeast Anticancer Drug Screen. Data for the mec2-1 strain (AID 157); conditions: S. cerevisiae mec2-1 strain, at 50.0 µM, stronger effect = higher value
Method in brief: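 Cells of the genetically defined mec2-1 yeast strain are incubated with test compound. Inhibition of growth is calculated against vehicle-treated controls.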

[3] = NCI Yeast Anticancer Drug Screen. Data for the sgs1 mgt1 strain (AID 161);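 note: 0% = growth of cultures given vehicle only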; conditions: S. cerevisiae sgs1 mgt1 strain, at 50.0 µM, stronger effect = higher value
Method in brief: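 Mutant yeast exposed to compound; growth scored against vehicle-only wells.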

[4] = NCI Yeast Anticancer Drug Screen. Data for the cln2 rad14 strain (AID 165);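 note: 0% = growth equal to vehicle treated cultures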; conditions: S. cerevisiae cln2 rad14 strain, at 50.0 µM, stronger effect = higher value
Method in brief: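 The screen exposed genetically defined yeast (cln2 rad14) to test compounds and scored growth inhibition relative to vehicle-treated controls.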

[5] = NCI Yeast Anticancer Drug Screen. Data for the bub3 strain (AID 167); conditions: S. cerevisiae bub3 mutant strain, at 50.0 µM, stronger effect = higher value
Method in brief: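 Whole-cell yeast assay. The mutant strain was incubated with compounds, and growth inhibition was determined by comparison with vehicle-treated cells.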

[6] = NCI Yeast Anticancer Drug Screen. Data for the mlh1 rad18 strain (AID 175); conditions: S. cerevisiae mlh1 rad18 strain growth inhibition; at 50.0 µM; stronger effect = higher value
Method in brief: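 Compound-treated yeast growth, normalised to vehicle controls. Strain bears defined DNA repair mutations.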

Measured: growth inhibition

CS(=O)(=O)OC1C(O)C(O)OC(CO)C1O (stereo unspecified)
inactive: [1] -18.4% | [2] 12.9% | [3] 4.5% | [4] -49.7% | [5] 5.75% | [6] 7.7%

CCc1ccc(NC(=O)c2cc(OC)c(OC)c(OC)c2)cc1
inactive: [1] 1.1% | [2] 29.4% | [3] 2.6% | [4] -12.3% | [5] 17.5% | [6] 29.2%

COCCCn1cnn2c(=O)c3ccccc3nc2c1=O
inactive: [1] -12% | [2] 2.85% | [3] 23.8% | [4] 12.4% | [5] 21.3% | [6] 6.25%

CCCNC(=O)c1cccc2c1-c1ccccc1C2=O
inactive: [1] -0.55% | [2] 3.85% | [3] -2.65% | [4] -1.7% | [5] 4.65% | [6] -1.45%

Nc1ccc(Cl)cc1[N+](=O)[O-]
inactive: [1] 4.85% | [2] -3.75% | [3] 12.2% | [4] 25.1% | [5] -3.9% | [6] 15.8%

O=C(Nc1ccccc1-c1ccccc1)c1cccnc1
inactive: [1] 2.65% | [2] 22.6% | [3] 9.2% | [4] 8.1% | [5] -11.2% | [6] 5.45%

CC[N+](CC)(CC)CC(=O)c1ccc(Br)cc1
inactive: [1] 18.7% | [2] 12.7% | [3] 13.1% | [4] -0.35% | [5] 25% | [6] 8.2%

CC(C)N=C(NC#N)NS(=O)(=O)c1cnccc1Nc1ccc(Cl)cc1
inactive: [1] -11.1% | [2] 18.8% | [3] -13% | [4] -1.9% | [5] -18.1% | [6] 24.8%

COC(=O)C(C(=O)C(=O)Nc1cccc([N+](=O)[O-])c1)c1nc2ccc([N+](=O)[O-])cc2[nH]c1=O (stereo unspecified)
inactive: [1] 37.6% | [2] 17.6% | [3] -10.2% | [4] -37.8% | [5] 9.2% | [6] 46.5%

Nc1ncnc2c1ncn2[C@@H]1C[C@H]1CO
inactive: [1] -39.6% | [2] 10.8% | [3] -23.6% | [4] 12.1% | [5] 20.6% | [6] -23.4%

CC(CC(C(=O)Nc1ccccc1)(c1ccccc1)c1ccccc1)N(C)C (stereo unspecified)
inactive: [1] -0.2% | [2] -18.2% | [3] 3.55% | [4] -2.15% | [5] -5.1% | [6] 6.2%

CCC(=O)Nc1nnc(SCCCCCCCCCCSc2nnc(NC(=O)CC)s2)s1
inactive: [1] 20.6% | [2] 4.95% | [3] 17.7% | [4] 19.3% | [5] -2.5% | [6] 21.5%

Oc1cccc(NCNC2Nc3ccccc3N2)c1
inactive: [1] 6.5% | [2] 14.7% | [3] -1.4% | [4] -11.1% | [5] 9.7% | [6] 13.6%

O=C1CC(=O)N2CCCCC2N1 (stereo unspecified)
inactive: [1] -17.7% | [2] -5.15% | [3] -0.25% | [4] -10.9% | [5] 6.4% | [6] -25.7%

CC1=NNC(=O)CC1C(O)c1ccccc1 (stereo unspecified)
inactive: [1] -31.1% | [2] 3.65% | [3] -12.1% | [4] 3% | [5] -8.45% | [6] -11.4%

COC(=O)c1cc2c(cc1CC(Cc1ccc3c(c1)CCC3)C(=O)OC)CCC2 (stereo unspecified)
inactive: [1] 27.9% | [2] 1.25% | [3] -21.6% | [4] -34.1% | [5] 3.95% | [6] -4.65%

C=CCCCCCCCCC(=O)N/N=C/c1ccc(NC(C)=O)cc1
inactive: [1] 10.2% | [2] 6.55% | [3] 7.1% | [4] 3% | [5] 11.8% | [6] 7.1%

O=C(O)CNc1ncnc2[nH]ncc12
inactive: [1] 7% | [2] -25.1% | [3] 2.85% | [4] 3.8% | [5] -8.1% | [6] 6%

CNCCC1CCCCCC1
inactive: [1] 1.8% | [2] 5.45% | [3] -1.15% | [4] -13.5% | [5] 10.9% | [6] -2.8%

Cc1cc2ccccc2[nH]1
inactive: [1] 33.9% | [2] -15.3% | [3] -3.65% | [4] 3.1% | [5] 2.75% | [6] 10%

Cc1cc(NC(=O)CCc2ccc(N3C(N)=NC(N)=NC3(C)C)cc2)ccc1S(=O)(=O)O
inactive: [1] 38.1% | [2] -5.55% | [3] 8.05% | [4] -14.4% | [5] 2.05% | [6] -5.55%

CSc1nc2c(c(=O)n(C)c(=O)n2C)n1C
inactive: [1] 30.4% | [2] -3.25% | [3] -10.7% | [4] 8.15% | [5] 9.15% | [6] 24.9%

CC(OC(C)(C)C)C(NC(=O)OCC1c2ccccc2-c2ccccc21)C(=O)NC(Cc1ccccc1)C(=O)OCc1ccccc1 (stereo unspecified) (Fmoc-Thr(tBu)-Phe-OBn; configuration not given here)
inactive: [1] -32.2% | [2] -7.7% | [3] -4.5% | [4] -15.7% | [5] -18.6% | [6] 0.45%

Cc1ccc(S(=O)(=O)/C(=C/c2ccccc2)CC(=O)c2ccccc2)cc1
inactive: [1] 9.05% | [2] 6.55% | [3] -22.1% | [4] -18.4% | [5] 11.1% | [6] 17%

N#CCCOCC(COCCC#N)(COCCC#N)COCCC#N
inactive: [1] -11.9% | [2] -24.4% | [3] -7.55% | [4] 10% | [5] -12.9% | [6] -2.25%

CC(=O)Nc1cccc(C)n1
inactive: [1] -17.8% | [2] -3.2% | [3] 1.6% | [4] -71.8% | [5] -0.95% | [6] 1.7%

Cn1cnc(=S)c2ccccc21
inactive: [1] -11% | [2] -12.8% | [3] -18.3% | [4] -6.05% | [5] 0.8% | [6] -29.1%

Cc1ccc(-c2nnc(CCCCCCCCc3nnc(-c4ccc(C)cc4O)n3N)n2N)c(O)c1
inactive: [1] 9.2% | [2] -21.9% | [3] 3.75% | [4] 7.5% | [5] 1.75% | [6] 0.5%

O=C(Nc1cccc(F)c1)Oc1ccc(OCc2ccccc2)cc1
inactive: [1] 3.8% | [2] 6.6% | [3] 9.9% | [4] 8.7% | [5] 17.9% | [6] 16%

O=[N+]([O-])c1ccc(Cl)c(OCCBr)c1
inactive: [1] 0% | [2] 3.15% | [3] -2.05% | [4] 1.15% | [5] 31.9% | [6] 9%

Cc1csc[n+]1C/C(=N/O)c1ccc(I)cc1
inactive: [1] 36.2% | [2] -3.75% | [3] 14.8% | [4] 3.65% | [5] 2.75% | [6] 17.1%

CCOC(=O)C1=CCOc2cc(N(C)C)ccc21
inactive: [1] -9.25% | [2] 9.15% | [3] -1.25% | [4] 32.4% | [5] 8.75% | [6] -6.9%

CC(CCOCC1CO1)OCC1CO1 (stereo unspecified)
inactive: [1] 13.8% | [2] -17.4% | [3] 3.85% | [4] 14.8% | [5] -17.5% | [6] 22.6%

O=C(O)/C=C(/Oc1ccccc1)c1ccccc1
inactive: [1] -12.3% | [2] -7.7% | [3] -7.95% | [4] -8.7% | [5] -19.8% | [6] -3.55%

Cc1ccccc1NC(=O)CC#N
inactive: [1] 8.15% | [2] -12.3% | [3] 1.5% | [4] 3.85% | [5] -0.7% | [6] 2.2%

CN(C)CCCN1CCc2c([nH]c3ccccc23)C1c1cccnc1 (stereo unspecified)
inactive: [1] -3.35% | [2] -14.8% | [3] -0.45% | [4] -0.75% | [5] -6.2% | [6] -21.1%

CC(N)C(=O)NC(C)P(=O)(O)O (stereo unspecified)
inactive: [1] 2.7% | [2] 1.4% | [3] -7.15% | [4] -73% | [5] 9.05% | [6] 8.2%

Nc1cccc(/C=C/c2cccc([N+](=O)[O-])c2)c1
inactive: [1] 18.2% | [2] 37.5% | [3] 12.8% | [4] 4% | [5] 60.3% | [6] 30.2%

O=C(c1ccccc1)C1(c2ccccc2)C(C(=O)c2ccccc2)(c2ccccc2)S1(=O)=O (stereo unspecified)
inactive: [1] -19.8% | [2] -13.5% | [3] -8.05% | [4] -38.8% | [5] -6.6% | [6] -15.3%

Cc1cc(Br)c(NC(=O)c2c(-c3c(Cl)cccc3Cl)noc2C)c(Br)c1
inactive: [1] -3.35% | [2] -16.3% | [3] -8.15% | [4] 4.9% | [5] -11.7% | [6] 4.9%

O=C(NCCCl)Nc1[nH]c(=O)ncc1Cl
inactive: [1] -12.2% | [2] -13.2% | [3] -16.5% | [4] -30.6% | [5] -12.4% | [6] -3.15%
